Data on 13 molecules can be found in PubChem BioAssay (EPA / NIEHS).

Read-out in assay [1]: Monocyte Chemoattractant Protein-1 (MCP1), CCL2 (gene 6347)
Nature of the assay: BSK_4H_MCP1: BioMAP Diversity Plus: 4H Assay for Monocyte Chemoattractant Protein-1 (MCP1) Biomarker Activity (AID 2283018). Conditions: primary human endothelial cells (HUVEC); actives raise or lower the signal. Put shortly:
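Readout: MCP-1 ELISA on compound-treated HUVEC, sampled 24 h post-dosing. Baseline and negative control DMSO; bidirectional fit. Overt toxicity checked alongside by sulforhodamine B protein staining at time of biomarker measurement.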

The target of assay [2] is human RAR-related Orphan Receptor beta (RORb), RORB (gene 6096) (UniProt Q92753). Kind of assay: ATG_RORb_TRANS: Attagene TRANS-FACTORIAL HepG2 Assay for human RAR-related Orphan Receptor beta (RORb) (AID 2283010; active = hit-call score of the fitted dose curve at least 0.9, where 1 is the maximum). Put shortly: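 In this TRANS-format test, human HepG2 cells express chimeric NR-Gal4 fusion proteins driving GAL4-UAS reporters. After 24 h dosing, reporter transcripts are measured by fluorescent RT-PCR/capillary electrophoresis, with DMSO as negative control.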
human RAR-related Orphan Receptor beta (RORb), RORB (gene 6096), sequence (Q92753 whole entry, looked up, the tested form may be a part): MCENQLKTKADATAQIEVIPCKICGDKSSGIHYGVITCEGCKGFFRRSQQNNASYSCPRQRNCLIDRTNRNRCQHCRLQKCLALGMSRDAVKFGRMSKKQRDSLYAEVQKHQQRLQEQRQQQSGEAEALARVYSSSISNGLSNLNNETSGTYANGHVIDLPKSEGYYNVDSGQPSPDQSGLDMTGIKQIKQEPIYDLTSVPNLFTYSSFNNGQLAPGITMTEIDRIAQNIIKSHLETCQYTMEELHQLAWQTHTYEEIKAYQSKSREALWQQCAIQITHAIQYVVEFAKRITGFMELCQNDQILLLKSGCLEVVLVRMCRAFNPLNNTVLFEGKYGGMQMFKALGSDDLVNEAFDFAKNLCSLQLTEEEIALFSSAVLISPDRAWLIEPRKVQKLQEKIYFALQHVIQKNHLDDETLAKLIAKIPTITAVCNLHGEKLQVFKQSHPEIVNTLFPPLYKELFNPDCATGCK

In assay [3] the target is Retinoic acid receptor RXR-alpha (Homo sapiens) (UniProt P19793). Kind of assay: ATG_RXRa_TRANS: Attagene TRANS-FACTORIAL HepG2 Assay for human Retinoid X Receptor alpha (RXRa) (AID 2283012; active = hit-call score of the fitted dose curve at least 0.9, where 1 is the maximum). Put shortly: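 Cells (HepG2) carried transiently transfected GAL4-responsive reporter units. Following a 24 h chemical incubation, reporter mRNA induction was read via RT-PCR fragment analysis; DMSO served as negative control and baseline.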
Retinoic acid receptor RXR-alpha (Homo sapiens), sequence (P19793 whole entry, looked up, the tested form may be a part): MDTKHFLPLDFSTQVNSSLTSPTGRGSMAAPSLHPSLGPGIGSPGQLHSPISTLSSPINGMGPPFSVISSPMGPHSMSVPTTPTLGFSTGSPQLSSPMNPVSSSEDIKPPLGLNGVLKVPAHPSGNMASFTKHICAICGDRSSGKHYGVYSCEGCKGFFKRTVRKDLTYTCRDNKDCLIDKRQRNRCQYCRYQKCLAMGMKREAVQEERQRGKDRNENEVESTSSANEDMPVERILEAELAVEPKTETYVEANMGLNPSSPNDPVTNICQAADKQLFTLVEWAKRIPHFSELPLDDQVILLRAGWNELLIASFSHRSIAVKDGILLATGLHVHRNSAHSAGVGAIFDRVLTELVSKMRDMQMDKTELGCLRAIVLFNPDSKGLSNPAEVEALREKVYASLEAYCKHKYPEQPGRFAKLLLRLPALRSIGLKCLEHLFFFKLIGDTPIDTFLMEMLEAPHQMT

Assay [4] addresses human Retinoid X Receptor beta (RXRb), RXRB (gene 6257) (UniProt P28702). Nature of the assay: ATG_RXRb_TRANS: Attagene TRANS-FACTORIAL HepG2 Assay for human Retinoid X Receptor beta (RXRb) (AID 2283013; active = hit-call score of the fitted dose curve at least 0.9, where 1 is the maximum). Put shortly: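 Multiplexed TRANS reporter assay in HepG2; 24 h dosing; reporter mRNA by RT-PCR/CE fluorescence; gain-of-signal relative to DMSO.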
The target of assay [5] is human Vitamin D Receptor (VDR), VDR (gene 7421) (UniProt P11473). Nature of the assay: ATG_VDR_TRANS: Attagene TRANS-FACTORIAL HepG2 Assay for human Vitamin D Receptor (VDR) (AID 2283022; active = hit-call score of the fitted dose curve at least 0.9, where 1 is the maximum). Put shortly:
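HepG2 cells were transiently transfected with GAL4-UAS reporter units and a chimeric VDR-Gal4 construct, then dosed for 24 hours. Reporter mRNA was quantified by RT-PCR, fluorescent labeling, HpaI digestion and capillary electrophoresis; gain of signal analysed vs DMSO.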

Assay [6] concerns the target human Thyroid Receptor alpha (THRa1), THRA (gene 7067) (UniProt P10827). Nature of the assay: ATG_THRa1_TRANS: Attagene TRANS-FACTORIAL HepG2 Assay for human Thyroid Receptor alpha (THRa1) (AID 2283014; active = hit-call score of the fitted dose curve at least 0.9, where 1 is the maximum). Put shortly: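 HepG2 cells transiently transfected with chimeric NR-Gal4 and GAL4-UAS reporter units, dosed 24 h. Reporter mRNA quantified by RT-PCR, fluorescent labeling, HpaI digestion and capillary electrophoresis; gain-of-signal fit versus DMSO.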

Read-out in assay [7]: Interleukin-1 alpha (IL1a), IL1A (gene 3552)
Kind of assay: BSK_BE3C_IL1a: BioMAP Diversity Plus: BE3C Assay for Interleukin-1 alpha (IL1a) Biomarker Activity (AID 2283016). Conditions: primary human bronchial epithelial cells; actives raise or lower the signal. The method, boiled down: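 Cultures of primary human bronchial epithelial cells receive test chemical. After 24 h, IL-1a is quantified by ELISA, while parallel wells are fixed in TCA and SRB-stained for total protein. Changes in either direction are fitted relative to DMSO.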

Read-out in assay [8]: Monocyte Chemoattractant Protein-1 (MCP1), CCL2 (gene 6347)
Kind of assay: BSK_3C_MCP1: BioMAP Diversity Plus: 3C Assay for Monocyte Chemoattractant Protein-1 (MCP1) Biomarker Activity (AID 2283017). Conditions: primary human endothelial cells (HUVEC); actives raise or lower the signal. Put shortly:
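Human umbilical vein endothelial cells (3C system) exposed to chemicals for 24 h; MCP-1 quantified by ELISA against the DMSO baseline with bidirectional fitting, and parallel SRB staining used to assess cytotoxicity.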

Read-out in assay [9]: Human Leukocyte Antigen - DR isotype (HLADR), HLA-DRA (gene 3122)
Nature of the assay: BSK_3C_HLADR: BioMAP Diversity Plus: 3C Assay for Human Leukocyte Antigen - DR isotype (HLADR) Biomarker Activity (AID 2283019). Conditions: primary human endothelial cells (HUVEC); actives raise or lower the signal. Put shortly: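 HUVEC monoculture, HLA-DR measured by ELISA 24 h after chemical dosing. Fitted bidirectionally against DMSO baseline; parallel SRB staining assessed cytotoxicity, with 3C proliferation read by SRB at 48 h.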

Read-out in assay [10]: Interleukin-8 (IL8), CXCL8 (gene 3576)
Kind of assay: BSK_3C_IL8: BioMAP Diversity Plus: 3C Assay for Interleukin-8 (IL8) Biomarker Activity (AID 2283020). Conditions: primary human endothelial cells (HUVEC); actives raise or lower the signal. The method, boiled down:
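Human vascular endothelial cells (umbilical vein) in the 3C system; IL-8 level detected by ELISA at 24 h post-dose, with DMSO as baseline.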

Read-out in assay [11]: Monokine induced gamma interferon (MIG), CXCL9 (gene 4283)
Nature of the assay: BSK_3C_MIG: BioMAP Diversity Plus: 3C Assay for Monokine induced gamma interferon (MIG) Biomarker Activity (AID 2283021). Conditions: primary human endothelial cells (HUVEC); actives raise or lower the signal. The method, boiled down:
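After 24 h of treatment, human umbilical vein endothelial cultures (3C system) had their MIG biomarker level determined by ELISA, with DMSO serving as negative control.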

Assay [12] can be described thus: BSK_3C_SRB: Viability Assessment in the BioMAP Diversity Plus: 3C Assay (AID 2283023).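 Note: fitted both ways against DMSO so a hit may be signal rise or drop.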 Conditions: primary human endothelial cells (HUVEC). The method, boiled down:
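Human umbilical vein endothelial cells in the 3C system, treated 24 h. Total protein measured by 0.1% sulforhodamine B staining after 10% TCA fixation, read at 560 nm; bidirectional fit versus DMSO.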

Assay [13] can be described thus: BSK_3C_Vis: BioMAP Diversity Plus: 3C Assay for Morphology Visualization (AID 2283025).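 Note: fitted both ways so gain or loss versus DMSO counts.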 As to conditions: primary human endothelial cells (HUVEC). Put shortly: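 Endothelial cells from human umbilical vein were treated with test chemicals for 24 h and inspected by light microscopy for changes in cell conformation.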
Read-out in assay [14]: Pselectin, SELP (gene 6403)
Kind of assay: BSK_4H_Pselectin: BioMAP Diversity Plus: 4H Assay for Pselectin Biomarker Activity (AID 2283026). As to conditions: primary human endothelial cells (HUVEC); actives raise or lower the signal. The method, boiled down:
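Human vascular endothelium from umbilical vein; P-selectin measured by ELISA at 24 h post-dose, with cytotoxicity checked by sulforhodamine B total-protein staining in parallel cultures (0.1% SRB after 10% TCA fixation, read at 560 nm).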

Assay [15] in a line: BSK_4H_SRB: Viability Assessment in the BioMAP Diversity Plus: 4H Assay (AID 2283027).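 Note: cells exposed to compound for 24 h before staining.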 As to conditions: primary human endothelial cells (HUVEC). Put shortly: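 Absorbance at 560 nm of SRB-stained total protein served as the viability read-out in confluent primary human umbilical vein endothelium 24 h after chemical treatment. Curves were fitted bidirectionally against DMSO as negative control.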

Assay [16] can be described thus: BSK_BE3C_SRB: Viability Assessment in the BioMAP Diversity Plus: BE3C Assay (AID 2283028). As to conditions: primary human bronchial epithelial cells. The method, boiled down: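 Human bronchial epithelial primary cells in confluent culture, 24 h after chemical dosing; total protein by 0.1% SRB staining after 10% TCA fixation, read at 560 nm. Bidirectional fitting versus DMSO baseline.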

Read-out in assay [17]: Thrombomodulin, THBD (gene 7056)
Kind of assay: BSK_3C_Thrombomodulin: BioMAP Diversity Plus: 3C Assay for Thrombomodulin Biomarker Activity (AID 2283029). Conditions: primary human endothelial cells (HUVEC); actives raise or lower the signal. Put shortly: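 Thrombomodulin ELISA, human primary HUVEC, 24 h post-dose; data fitted in both directions relative to DMSO.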

The target of assay [18] is human RAR-related Orphan Receptor gamma (RORg), RORC (gene 6097) (UniProt P51449). Nature of the assay: ATG_RORg_TRANS: Attagene TRANS-FACTORIAL HepG2 Assay for human RAR-related Orphan Receptor gamma (RORg) (AID 2283011; active = hit-call score of the fitted dose curve at least 0.9, where 1 is the maximum). The method, boiled down: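 HepG2 cells transiently transfected with GAL4-UAS reporter units and chimeric RORg-Gal4 construct; after 24 h chemical exposure, reporter mRNA measured by RT-PCR with fluorescent capillary electrophoresis, gain of signal fitted against DMSO.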
human RAR-related Orphan Receptor gamma (RORg), RORC (gene 6097), sequence (P51449 whole entry, looked up, the tested form may be a part): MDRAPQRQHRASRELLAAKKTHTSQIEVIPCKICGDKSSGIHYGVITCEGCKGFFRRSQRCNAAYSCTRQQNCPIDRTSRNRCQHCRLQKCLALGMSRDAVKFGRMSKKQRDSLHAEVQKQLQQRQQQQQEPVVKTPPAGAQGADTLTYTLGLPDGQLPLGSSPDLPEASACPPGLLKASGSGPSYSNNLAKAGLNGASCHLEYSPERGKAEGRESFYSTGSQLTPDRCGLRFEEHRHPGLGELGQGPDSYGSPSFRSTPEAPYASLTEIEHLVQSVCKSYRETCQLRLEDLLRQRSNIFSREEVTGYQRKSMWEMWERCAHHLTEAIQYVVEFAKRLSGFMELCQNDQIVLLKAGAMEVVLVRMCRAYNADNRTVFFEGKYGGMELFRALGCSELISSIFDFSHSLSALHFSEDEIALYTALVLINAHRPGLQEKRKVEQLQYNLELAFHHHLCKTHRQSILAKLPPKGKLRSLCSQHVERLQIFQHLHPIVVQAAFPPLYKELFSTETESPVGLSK

Records with an inconclusive call do not appear. Some compounds were tested as several samples or in several runs, with calls that do not always agree. Active and inactive are the calls of the source. Rule for the calls, unless noted: active = hit-call score of the fitted dose curve at least 0.9, where 1 is the maximum; inactive = score below 0.9.

human Thyroid Receptor alpha (THRa1), THRA (gene 7067), sequence (P10827 whole entry, looked up, the tested form may be a part): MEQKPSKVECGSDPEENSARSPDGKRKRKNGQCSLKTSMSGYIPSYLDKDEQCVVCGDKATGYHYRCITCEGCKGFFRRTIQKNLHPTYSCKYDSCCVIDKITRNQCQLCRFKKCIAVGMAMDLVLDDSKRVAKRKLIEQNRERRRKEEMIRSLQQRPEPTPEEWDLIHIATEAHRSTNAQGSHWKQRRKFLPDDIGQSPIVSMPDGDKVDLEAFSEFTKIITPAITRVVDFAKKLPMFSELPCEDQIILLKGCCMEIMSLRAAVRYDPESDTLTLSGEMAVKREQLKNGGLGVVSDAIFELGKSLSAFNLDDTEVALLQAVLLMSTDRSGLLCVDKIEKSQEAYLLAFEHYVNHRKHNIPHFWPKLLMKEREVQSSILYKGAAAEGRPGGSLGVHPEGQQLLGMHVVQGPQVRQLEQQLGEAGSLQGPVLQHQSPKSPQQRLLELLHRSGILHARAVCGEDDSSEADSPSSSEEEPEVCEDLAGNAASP
human Vitamin D Receptor (VDR), VDR (gene 7421), sequence (P11473 whole entry, looked up, the tested form may be a part): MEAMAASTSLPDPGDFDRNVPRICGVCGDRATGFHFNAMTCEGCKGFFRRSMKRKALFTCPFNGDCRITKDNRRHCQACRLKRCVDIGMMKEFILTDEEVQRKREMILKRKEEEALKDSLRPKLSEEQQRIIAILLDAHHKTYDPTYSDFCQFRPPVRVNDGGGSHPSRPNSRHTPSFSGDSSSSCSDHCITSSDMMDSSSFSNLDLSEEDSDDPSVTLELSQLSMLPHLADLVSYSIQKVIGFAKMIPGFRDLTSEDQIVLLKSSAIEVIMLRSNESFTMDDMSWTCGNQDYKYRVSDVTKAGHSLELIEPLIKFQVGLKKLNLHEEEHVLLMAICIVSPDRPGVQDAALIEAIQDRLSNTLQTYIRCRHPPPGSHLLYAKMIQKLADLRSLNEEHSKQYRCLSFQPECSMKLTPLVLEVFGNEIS
human Retinoid X Receptor beta (RXRb), RXRB (gene 6257), sequence (P28702 whole entry, looked up): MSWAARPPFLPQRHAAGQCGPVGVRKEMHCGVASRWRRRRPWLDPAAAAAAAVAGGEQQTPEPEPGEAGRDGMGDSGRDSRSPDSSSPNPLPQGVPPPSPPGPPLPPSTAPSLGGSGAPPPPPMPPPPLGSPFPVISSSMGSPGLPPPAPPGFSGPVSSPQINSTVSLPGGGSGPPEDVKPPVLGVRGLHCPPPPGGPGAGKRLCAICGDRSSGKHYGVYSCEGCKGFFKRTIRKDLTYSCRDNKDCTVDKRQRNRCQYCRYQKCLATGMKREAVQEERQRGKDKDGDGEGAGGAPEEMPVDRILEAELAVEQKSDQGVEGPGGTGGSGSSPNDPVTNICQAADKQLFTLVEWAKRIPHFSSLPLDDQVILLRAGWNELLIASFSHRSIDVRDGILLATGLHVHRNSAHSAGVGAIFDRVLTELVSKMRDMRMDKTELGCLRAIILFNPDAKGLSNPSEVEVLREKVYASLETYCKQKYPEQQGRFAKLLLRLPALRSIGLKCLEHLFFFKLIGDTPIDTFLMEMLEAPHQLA

As for `Nc1nc(N)nc(-c2ccccc2)n1`, the outcome in [1] was inactive.
On to `CCOC(=O)/C=C\C(=O)OCC`, for which, in [1], the result was inactive.
Take `CC1=CC(C)C(C=O)CC1` (stereo not given): the molecule was classed as inactive in [2], in assay [3], in [4] and in assay [5].
With `CCCCCCOC(=O)CCCCC(=O)OCCCCCC`, the call in assay [2], in assay [3], in [6], in assay [7], in assay [8] and in [1] was inactive. Further, the outcome in assay [9], in assay [10], in assay [11], in [5], in assay [12] and in assay [13] was inactive. The outcome in [14], in assay [15], in assay [16] and in assay [17] was inactive. The AC50 in assay [4] is 54.2 µM (active).
`CC(=O)OC1CCCCC1C(C)(C)C` (stereo not given): the result in [2], in assay [3] and in assay [6] was inactive. In addition, the AC50 in [4] is 58.9 µM (active).
Turning to `COc1cc(C)ccc1O`, the molecule was called inactive in assay [2], in assay [3], in assay [4], in [6] and in assay [5].
With `CCC1COC(=O)O1` (stereo not given), the call in assay [2], in [3] and in assay [5] was inactive. Besides, in [4], the AC50 is 70.1 µM (active).
As to `C=CC(=O)O[C@H]1C[C@@H]2CC[C@@]1(C)C2(C)C`, the molecule was classed as inactive in assay [2], in assay [3], in assay [4], in [6] and in assay [5].
As to `CC(=O)c1ccccc1O`, the molecule was called inactive in [2], in assay [3] and in [4].
For `CC(=O)c1ccc(S(=O)(=O)NC(=O)NC2CCCCC2)cc1`, the outcome in assay [2], in assay [18] and in assay [5] was inactive.
As to `CC1C(C)(C)C2=C(C(=O)CCC2)C1(C)C` (stereo not given), the call in [2] and in assay [3] was inactive. In addition, the AC50 in assay [4] is 87.6 µM (active).
In the case of `c1ccc2c(c1)[nH]c1ccccc12`, the molecule was called inactive in assay [2], in assay [3], in assay [4], in assay [6], in assay [7] and in assay [8]. In addition, the outcome in assay [9], in assay [11], in assay [12], in assay [13], in assay [14] and in assay [15] was inactive. For the same molecule, the outcome in assay [16] and in [17] was inactive. For the same molecule, the AC50 in [17] is 6.87 µM (active).
Turning to `CCCCCCCCC(CO)CCCCCC` (stereo not given), the molecule was called inactive in [2], in assay [3], in assay [7], in [9], in assay [10] and in assay [11]. Further, the molecule was classed as inactive in assay [5], in [12], in assay [13], in assay [14], in assay [15] and in assay [16]. The outcome in [17] was inactive. Besides, the AC50 in assay [4] is 21.9 µM (active); in [8], 5.93 µM (active).

One may read the AC50 as the concentration at which the activity in the assay is half-maximal.
